In PubChem BioAssay AID504809 (National Center for Advancing Translational Sciences (NCATS), 2011):
Inconclusive results are not listed. The source made the active and inactive calls. Calls come from the whole dose curve; as a rule, active = well fitted curve in the direction sought with a large enough effect; inconclusive = small, poorly fitted or top-dose-only effect, or another doubt; inactive = no such curve, though single readings can be large or run the other way.

assay: Followup screen for small molecules that induce DNA re-replication in MCF 10A normal breast cells; conditions: MCF 10A DNA re-replication, Hoechst nuclear intensity, 48 h; series mostly up to 46.1 µM
Description: NIH Molecular Libraries Probe Production Network [MLPCN] NIH Chemical Genomics Center [NCGC] MLPCN Grant: Fast Track K99 CA136555 Assay Provider: Melvin DePamphilis, NICHD, NIH Assay Overview Eukaryotic cells normally restrict genome duplication to once per cell division. When this process is aberrant, DNA re-replication occurs when cells reinitiate DNA replication before the first round of replication is complete. DNA re-replication induces the DNA damage response, arrests cell proliferation, and triggers apoptosis. The cell cycle components cyclin A, Cdt-1, Cdc6 and geminin are critical regulators of this process and their misregulation results in DNA re-replication in normal and cancer cells. To identify compounds that induce re-replication in normal cells, an image-based assay was used to measure DNA content of nuclei, as detected by the fluorescent DNA binding dye, Hoechst. Cell nuclei were imaged by a fluorescence scanning plate imager and compounds that induce DNA re-replication were identified by the increase of nuclei with elevated fluorescence intensity.
Assay Protocol Summary For screening, 250 cells in 5 uL/well were dispensed into black clear 1536-well plates (Aurora) using a solenoid-based dispenser. Following transfer of 23 nL compound or DMSO vehicle by a pin tool, the plates were incubated 48 hr at 37 C and 5% CO2. After addition of 1 uL/well Hoescht stain, the plates were incubated 40 min at 37 C, 5% CO2 and total intensity of fluorescent objects (nuclei) were enumerated by an Acumen Explorer Ex3 (TTP LabTech) fluorescence scanning plate imager (405 nm excitation, 500-530 nm emission). Keywords: NIH Roadmap, MLPCN, MLI, MLSMR, qHTS, NCGC, DNA replication, cancer

SMILES	Potency
CS(C)=O.[Cl-].[Cl-].[Cu+2]	inactive
CC(=O)[O-].CS(C)=O.[Cu+]	inactive
CCN(CC)C(=S)SSC(=S)N(CC)CC	21300 nM (active)
CCN(CC)C(=S)SSC(=S)N(CC)CC.[Cl-].[Cl-].[Cu+2]	95 nM (active)
CC(=O)[O-].CCN(CC)C(=S)SSC(=S)N(CC)CC.[Cu+]	190 nM (active)
